The results in this text go back to ChEMBL document CHEMBL3988442, “University of Dundee, Small-Polar-MMV Screening Library” (2021).

Structures are written as SMILES. For some of these results: Results with a measured potency or affinity are listed apart.

What all share (set-up): scale not given: direction of the effect not stated beside the values
Test [1] concerns the target Protein translocase subunit SecA (Escherichia coli (strain K12)) (UniProt P10408). The experiment in a line: Assay to Identify E. coli SecA ATPase Inhibitors. Conditions: 30 µM. In kind it is functional.
Test [2] has as its target T1, Ubiquitin-activating enzyme e1, putative (Leishmania donovani (strain BPK282A1)) (UniProt E9BSI1).
T1 sequence (whole entry): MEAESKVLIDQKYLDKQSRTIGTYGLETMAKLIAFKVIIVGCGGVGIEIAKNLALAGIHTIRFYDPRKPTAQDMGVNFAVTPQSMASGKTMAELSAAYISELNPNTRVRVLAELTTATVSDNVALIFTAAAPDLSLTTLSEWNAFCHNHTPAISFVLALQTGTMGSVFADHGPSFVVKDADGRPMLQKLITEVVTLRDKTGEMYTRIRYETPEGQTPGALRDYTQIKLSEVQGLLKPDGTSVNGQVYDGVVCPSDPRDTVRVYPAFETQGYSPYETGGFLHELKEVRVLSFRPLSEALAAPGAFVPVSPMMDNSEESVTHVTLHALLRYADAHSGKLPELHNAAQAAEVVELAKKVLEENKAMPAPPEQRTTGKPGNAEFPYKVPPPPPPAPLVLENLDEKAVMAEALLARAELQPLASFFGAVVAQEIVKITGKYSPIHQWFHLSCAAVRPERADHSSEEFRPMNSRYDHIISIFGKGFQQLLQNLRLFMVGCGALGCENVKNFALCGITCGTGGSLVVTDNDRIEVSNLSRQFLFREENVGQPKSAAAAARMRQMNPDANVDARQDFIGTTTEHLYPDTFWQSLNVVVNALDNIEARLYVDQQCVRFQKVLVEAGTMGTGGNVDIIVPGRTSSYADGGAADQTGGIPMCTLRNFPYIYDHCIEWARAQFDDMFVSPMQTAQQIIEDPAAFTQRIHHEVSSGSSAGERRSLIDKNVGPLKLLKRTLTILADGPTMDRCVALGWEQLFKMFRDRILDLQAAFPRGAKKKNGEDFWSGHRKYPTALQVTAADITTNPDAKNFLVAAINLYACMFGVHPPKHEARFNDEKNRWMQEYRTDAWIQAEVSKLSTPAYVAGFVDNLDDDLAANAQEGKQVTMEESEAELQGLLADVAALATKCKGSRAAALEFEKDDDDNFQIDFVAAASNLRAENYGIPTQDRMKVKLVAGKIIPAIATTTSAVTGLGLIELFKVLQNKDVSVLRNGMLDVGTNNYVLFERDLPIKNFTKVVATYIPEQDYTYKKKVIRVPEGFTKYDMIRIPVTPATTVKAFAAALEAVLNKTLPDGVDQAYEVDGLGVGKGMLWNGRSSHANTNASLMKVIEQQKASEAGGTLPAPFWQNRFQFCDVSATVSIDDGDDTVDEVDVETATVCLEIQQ
The experiment in a line: Leishmania donovani Ubiquitin Activating Enzyme (LdE1). In kind it is functional. As to conditions: 30 µM.

Test [3] concerns the target AMP-activated protein kinase, AMPK (Homo sapiens) (UniProt P54646+O43741+P54619+Q9UGJ0+Q9Y478+Q13131+Q9UGI9). The experiment in a line: AMP-dependent Kinase enzyme assay. An in vitro enzyme assay that detects ADP turnover that is directly proportional to AMPK activity. This uses naive AMPK that is activated during the assay with MK-8722. In kind it is functional. As to conditions: 30 µM.

For test [4], the target named is Sialic acid-binding Ig-like lectin 9 (Homo sapiens) (UniProt Q9Y336). The experiment in a line: Hs-Siglec9 ALPHAscreen SOP 20170721. Conditions: 10 µM. In general terms: Bead proximity is the source of the signal in Alpha formats.
Chain of Sialic acid-binding Ig-like lectin 9 (Homo sapiens) (Q9Y336 whole entry): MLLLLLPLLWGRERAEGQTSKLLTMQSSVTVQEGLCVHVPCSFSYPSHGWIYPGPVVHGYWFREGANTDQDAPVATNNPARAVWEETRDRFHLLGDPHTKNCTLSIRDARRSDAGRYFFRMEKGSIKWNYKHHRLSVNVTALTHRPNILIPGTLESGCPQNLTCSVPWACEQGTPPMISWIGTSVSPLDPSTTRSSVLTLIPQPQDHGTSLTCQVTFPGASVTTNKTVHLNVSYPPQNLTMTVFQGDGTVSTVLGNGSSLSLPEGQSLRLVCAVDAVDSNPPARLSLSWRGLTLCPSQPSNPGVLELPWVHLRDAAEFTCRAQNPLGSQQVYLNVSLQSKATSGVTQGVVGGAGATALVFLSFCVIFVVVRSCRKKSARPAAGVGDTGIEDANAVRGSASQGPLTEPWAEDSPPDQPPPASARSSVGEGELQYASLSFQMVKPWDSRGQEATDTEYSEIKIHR
In the next test the test system is Trypanosoma cruzi. As to the kind of experiment: Trypanosoma cruzi phosphomannomutase and mannose-1-phosphate guanylyltransferase assay. As to conditions: 10 µM. It is filed as functional.
The target in test [5] is T2, Arginase-2, mitochondrial (Homo sapiens) (UniProt P78540).
T2 sequence (whole entry): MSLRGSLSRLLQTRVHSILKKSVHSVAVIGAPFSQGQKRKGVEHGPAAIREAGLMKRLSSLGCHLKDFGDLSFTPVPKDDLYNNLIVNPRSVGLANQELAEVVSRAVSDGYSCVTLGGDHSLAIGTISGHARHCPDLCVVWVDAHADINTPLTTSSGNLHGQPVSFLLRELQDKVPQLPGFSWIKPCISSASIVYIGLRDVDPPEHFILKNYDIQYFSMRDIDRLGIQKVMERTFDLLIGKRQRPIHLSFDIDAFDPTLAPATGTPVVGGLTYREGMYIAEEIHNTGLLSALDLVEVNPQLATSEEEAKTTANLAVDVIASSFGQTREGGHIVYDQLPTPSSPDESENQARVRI
As to the kind of experiment: in vitro enzyme assay to detect the production of urea directly proportional to the activity of Arginase II. Note: in the data most compounds retested in dose-response had high values. It is filed as functional. Conditions: 33.3 µM.

Test [6] has as its target T3, Proteasome subunit beta (Trypanosoma cruzi) (UniProt O96673).
T3 sequence (whole entry): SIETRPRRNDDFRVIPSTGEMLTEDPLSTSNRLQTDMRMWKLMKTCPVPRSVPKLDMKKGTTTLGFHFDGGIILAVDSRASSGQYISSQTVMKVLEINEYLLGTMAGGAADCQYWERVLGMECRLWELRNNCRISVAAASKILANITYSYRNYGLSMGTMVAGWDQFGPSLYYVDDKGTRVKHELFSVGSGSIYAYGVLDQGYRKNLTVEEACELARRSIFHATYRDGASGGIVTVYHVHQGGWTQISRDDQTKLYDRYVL
The experiment in a line: Trypanosoma cruzi proteasome chymotrypsin-like activity (TcProtChymo) assay. Note: in the data most compounds retested in dose-response had high values. In kind it is functional. Conditions: 9.37 µM.

For a further test, the species on record is Homo sapiens. As to the kind of experiment: To identify inhibition of the IFN signalling (Jak-Stat) pathway via expression of an eGFP reporter gene under the control of an IFN-stimulated response element (ISRE) containing MxA promoter. It is filed as functional. Conditions: 30 µM. On the technique in general: In a reporter assay the amount or activity of a reporter protein is the signal.

The target in test [7] is T4, Tyrosyl-tRNA synthetase, putative (Trypanosoma cruzi (strain CL Brener)) (UniProt Q4DSP6).
T4 sequence (whole entry): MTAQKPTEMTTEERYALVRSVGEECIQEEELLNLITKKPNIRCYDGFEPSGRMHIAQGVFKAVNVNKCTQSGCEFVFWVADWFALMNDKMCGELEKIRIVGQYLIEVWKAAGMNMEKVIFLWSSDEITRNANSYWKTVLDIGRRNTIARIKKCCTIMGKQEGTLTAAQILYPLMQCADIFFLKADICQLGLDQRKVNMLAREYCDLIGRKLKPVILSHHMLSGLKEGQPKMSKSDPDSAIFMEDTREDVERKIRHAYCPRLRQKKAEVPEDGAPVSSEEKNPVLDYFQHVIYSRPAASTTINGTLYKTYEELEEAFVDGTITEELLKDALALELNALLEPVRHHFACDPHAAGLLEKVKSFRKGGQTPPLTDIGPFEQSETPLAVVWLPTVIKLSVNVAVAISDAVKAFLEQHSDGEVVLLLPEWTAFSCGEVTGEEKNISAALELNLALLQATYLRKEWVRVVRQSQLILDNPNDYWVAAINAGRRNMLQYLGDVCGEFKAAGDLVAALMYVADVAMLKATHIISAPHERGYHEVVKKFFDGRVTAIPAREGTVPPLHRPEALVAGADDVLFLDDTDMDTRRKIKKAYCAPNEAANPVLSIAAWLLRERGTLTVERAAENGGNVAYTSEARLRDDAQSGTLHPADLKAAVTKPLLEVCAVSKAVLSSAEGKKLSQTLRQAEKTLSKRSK
The experiment in a line: Trypanosoma cruzi tyrosyl tRNA synthetase (TcYRS) _High Tyrosine SOP. Note: in the data most compounds retested in dose-response had high values. It is filed as functional. Conditions: 30 µM.

Test [8] has as its target T4, Tyrosyl-tRNA synthetase, putative (Trypanosoma cruzi (strain CL Brener)). As to the kind of experiment: Trypanosoma cruzi tyrosyl tRNA synthetase (TcYRS) SOP. It is filed as functional. As to conditions: 30 µM.
The target in test [9] is Chromo domain-containing protein 1 (Saccharomyces cerevisiae (strain ATCC 204508 / S288c) (Baker's yeast)) (UniProt P32657). The experiment in a line: ScCHD-1 Enzyme Inhibition Assay. Note: in the data most compounds retested in dose-response had high values. In kind it is functional. As to conditions: 30 µM.
Chain of Chromo domain-containing protein 1 (Saccharomyces cerevisiae (strain ATCC 204508 / S288c) (Baker's yeast)) (P32657 whole entry, the tested form may be a part): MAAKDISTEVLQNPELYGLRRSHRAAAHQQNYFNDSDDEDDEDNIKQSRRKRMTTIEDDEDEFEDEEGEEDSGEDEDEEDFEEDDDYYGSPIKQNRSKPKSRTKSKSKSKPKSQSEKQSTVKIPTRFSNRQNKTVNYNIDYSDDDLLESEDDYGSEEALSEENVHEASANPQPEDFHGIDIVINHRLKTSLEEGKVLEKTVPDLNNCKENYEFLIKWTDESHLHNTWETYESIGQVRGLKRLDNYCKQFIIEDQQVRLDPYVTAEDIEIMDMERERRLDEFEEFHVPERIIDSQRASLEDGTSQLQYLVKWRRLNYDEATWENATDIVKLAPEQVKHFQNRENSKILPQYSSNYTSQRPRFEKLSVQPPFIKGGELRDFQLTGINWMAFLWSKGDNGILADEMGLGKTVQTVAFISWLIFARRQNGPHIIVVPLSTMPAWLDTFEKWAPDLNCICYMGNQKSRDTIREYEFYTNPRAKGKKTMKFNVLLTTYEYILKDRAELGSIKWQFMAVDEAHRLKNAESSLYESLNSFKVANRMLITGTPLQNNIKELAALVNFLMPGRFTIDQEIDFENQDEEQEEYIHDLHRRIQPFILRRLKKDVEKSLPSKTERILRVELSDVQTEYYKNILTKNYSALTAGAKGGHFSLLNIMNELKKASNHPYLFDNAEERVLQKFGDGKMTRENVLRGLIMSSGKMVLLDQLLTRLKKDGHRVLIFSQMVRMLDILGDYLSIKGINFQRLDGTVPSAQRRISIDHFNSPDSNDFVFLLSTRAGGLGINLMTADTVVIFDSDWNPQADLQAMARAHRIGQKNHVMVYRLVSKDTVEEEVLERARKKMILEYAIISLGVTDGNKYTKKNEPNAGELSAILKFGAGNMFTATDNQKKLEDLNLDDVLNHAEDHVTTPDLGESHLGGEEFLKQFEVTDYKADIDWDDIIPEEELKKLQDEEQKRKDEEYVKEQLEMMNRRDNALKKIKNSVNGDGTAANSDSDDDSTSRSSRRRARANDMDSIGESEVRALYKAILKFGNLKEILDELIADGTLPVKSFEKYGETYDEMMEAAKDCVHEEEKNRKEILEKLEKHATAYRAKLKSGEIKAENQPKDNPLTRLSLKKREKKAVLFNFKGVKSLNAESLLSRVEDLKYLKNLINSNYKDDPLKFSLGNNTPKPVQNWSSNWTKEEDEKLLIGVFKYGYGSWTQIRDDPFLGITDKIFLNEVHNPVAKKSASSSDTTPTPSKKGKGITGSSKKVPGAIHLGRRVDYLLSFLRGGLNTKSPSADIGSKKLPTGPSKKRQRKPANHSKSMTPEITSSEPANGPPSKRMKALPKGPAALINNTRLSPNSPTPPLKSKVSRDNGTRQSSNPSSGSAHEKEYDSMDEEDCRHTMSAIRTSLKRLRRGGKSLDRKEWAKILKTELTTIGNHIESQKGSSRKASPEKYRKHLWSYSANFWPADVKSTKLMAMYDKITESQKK

Chain of Protein translocase subunit SecA (Escherichia coli (strain K12)) (P10408 whole entry): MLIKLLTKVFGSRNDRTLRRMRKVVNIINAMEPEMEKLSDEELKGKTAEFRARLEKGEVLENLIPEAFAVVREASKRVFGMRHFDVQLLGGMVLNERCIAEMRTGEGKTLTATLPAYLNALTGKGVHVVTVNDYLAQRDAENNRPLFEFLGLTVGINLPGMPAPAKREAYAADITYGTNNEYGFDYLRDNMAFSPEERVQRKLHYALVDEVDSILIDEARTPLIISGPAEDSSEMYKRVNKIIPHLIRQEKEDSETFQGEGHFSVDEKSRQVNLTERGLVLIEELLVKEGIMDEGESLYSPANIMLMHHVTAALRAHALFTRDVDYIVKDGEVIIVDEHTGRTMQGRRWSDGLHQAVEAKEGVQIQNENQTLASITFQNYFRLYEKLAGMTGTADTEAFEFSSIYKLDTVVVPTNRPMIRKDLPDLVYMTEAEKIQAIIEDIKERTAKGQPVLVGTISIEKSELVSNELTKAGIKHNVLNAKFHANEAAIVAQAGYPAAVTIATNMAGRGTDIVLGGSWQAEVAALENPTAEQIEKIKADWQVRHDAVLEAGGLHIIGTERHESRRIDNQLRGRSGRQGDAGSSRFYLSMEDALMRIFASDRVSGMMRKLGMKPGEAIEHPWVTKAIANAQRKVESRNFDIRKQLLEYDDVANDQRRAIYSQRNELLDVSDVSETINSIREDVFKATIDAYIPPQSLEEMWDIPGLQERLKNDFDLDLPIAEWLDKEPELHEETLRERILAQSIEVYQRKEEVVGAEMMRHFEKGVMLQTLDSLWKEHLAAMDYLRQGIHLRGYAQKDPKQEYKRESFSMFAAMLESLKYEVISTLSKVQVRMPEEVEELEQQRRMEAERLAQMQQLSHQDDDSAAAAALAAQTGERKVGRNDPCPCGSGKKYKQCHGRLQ

On to `Cc1cccc(NC(=O)NCCCn2nc3ccccn3c2=O)c1C`, for which the Percent Effect in test [1] is -5.55%; in [2], 2.7%; in [3] it was -32%; in test [4], -5.5%; in the test with Trypanosoma cruzi, 0.0943%; in [5], 0%. In addition, the Percent Effect in test [6] is -1.26%; in the test filed under Homo sapiens, 6.71%; in [7], 8.37%; in test [8] it was 6.17%; in test [9], -9.2%.

As to `CCS(=O)(=O)N1CCO[C@H]2[C@H](OCCCn3cccn3)CC[C@@H]21`, the Percent Effect was -0.913% in test [1]; -2.67% in test [2]; -2.06% in test [3]; -3.13% in test [4]; 3.48% in the test on Trypanosoma cruzi; -47.1% in [5]. The Percent Effect is 5.3% in test [6]; -0.821% in the test filed under Homo sapiens; -4.17% in [7]; 7.5% in test [8]; -1.55% in test [9].

As for `Cc1ccc(NC2CCN(C(=O)Cn3nc(C)cc3C)CC2)nn1`, the Percent Effect in test [1] is -1.08%; in [2], 15.8%; in test [3], -0.776%; in test [4], 6.59%; in the test with Trypanosoma cruzi it was -0.376%; in [5] it was -0.766%. Further, the Percent Effect in test [6] is 17.9%; in the test filed under Homo sapiens, 6.37%; in test [7] it was 3.43%; in test [8], 12.2%; in test [9], -1.72%.

In the case of `Cc1ccn(-c2ccccc2NCc2ccccn2)n1`, the Percent Effect in test [1] is -1.21%; in [2] it was 0%; in test [3] it was 23.2%; in test [4], 4.37%; with Trypanosoma cruzi it was 3.13%; in test [5], 2.27%. Besides, the Percent Effect in [6] was 0.532%; in the test listed under Homo sapiens it was 2.69%; in test [7], 4.3%; in test [8] it was 10%; in [9] it was -1.77%.

With `O=C(c1ccc(NC2CC2)nc1)N1CCCC(n2cccn2)C1` (stereo unspecified), the Percent Effect in [1] was -6.81%; in [2], 5.26%; in test [3], -1.25%; in test [4], 1.67%; in the test with Trypanosoma cruzi, -4.51%; in test [5] it was 2.3%. Besides, the Percent Effect is 3.51% in [6]; 18.5% in the test filed under Homo sapiens; 0.49% in test [7]; 7.32% in test [8]; -0.025% in [9].

For `Cn1cccc1C(CNC(=O)c1ccc(F)cc1F)N1CCCCCC1` (stereo unspecified), the Percent Effect is -3.52% in test [1]; 15.6% in test [2]; -9.64% in test [3]; -10.9% in test [4]; 6.21% with Trypanosoma cruzi; -3.23% in test [5]. For the same compound, the Percent Effect in test [6] is 17.9%; in the test filed under Homo sapiens, 11%; in [7], 8.47%; in test [8], 21.8%; in test [9] it was -12.6%.

Regarding `CC(C)(C)c1ccc(C2(C(=O)NCCCS(C)(=O)=O)CC2)cc1`, the Percent Effect in test [1] was -2.57%; in test [2], 7.79%; in [3], 1.11%; in test [4], 4.51%; with Trypanosoma cruzi, -7.77%; in [5] it was -1.38%. For the same compound, the Percent Effect in [6] was 7.16%; in the test filed under Homo sapiens, 0.292%; in [7], 1.07%; in test [8] it was 6.17%; in [9], -0.462%.

As for `c1ccc2oc(N3CCCCC3Cn3cncn3)nc2c1` (stereo unspecified), the Percent Effect in test [1] was -9.23%; in [2] it was 18.9%; in [3], -13.5%; in test [4], 28.6%; in the test with Trypanosoma cruzi, 11.4%; in test [5], -2.4%. Besides, the Percent Effect is 2.69% in test [6]; 1.84% in the test filed under Homo sapiens; 7.92% in test [7]; 25.6% in [8]; -5.86% in test [9].

`COCCCNC(=O)CN(C)C(=O)c1cc(C)ccc1O`: the Percent Effect was -3.14% in test [1]; 16.2% in test [2]; -6.15% in test [3]; -4.94% in [4]; -5.48% in the test with Trypanosoma cruzi; -0.924% in test [5]. Also, the Percent Effect is 7% in test [6]; -3.62% in the test listed under Homo sapiens; 3.96% in test [7]; 15.8% in [8]; -7.89% in test [9].

As for `CN(C)c1ccc(CC(=O)N[C@@H]2CCNC[C@H]2O)cc1`, the Percent Effect in test [1] is -6.67%; in test [2], 5.41%; in test [3] it was -14.5%; in test [4], 7.45%; with Trypanosoma cruzi, 2.05%; in test [5], 0.744%. Besides, the Percent Effect in test [6] was -1.46%; in the test filed under Homo sapiens it was -17.6%; in [7], 7.53%; in [8] it was 11.1%; in test [9], -2.77%.

On to `CCNC(=O)[C@@H]1C[C@@H](NC(=O)Cc2ccccn2)CN1CCCSC`, for which the Percent Effect in test [1] was -5.92%; in test [2], 0%; in [3] it was 1.44%; in test [4], -0.868%; in the test with Trypanosoma cruzi it was -4.37%; in [5], -1.2%. Moreover, the Percent Effect in test [6] is 6.42%; in the test filed under Homo sapiens, 5.01%; in test [7], 0%; in test [8], -3.7%; in [9] it was 0.131%.
